Compound activity (PubChem)
Pf growth 48h: P. falciparum growth inhibition at 48 hours (one generation); P. falciparum luciferase growth in erythrocytes, 48 h; Potency, µM (top dose mostly 28.7 µM), for inactives: at the highest dose activity change, negative = inhibition, hits mostly inhibitors; actives 5.9% (n = 310,000); AID 504832; also: potency is read from the fitted curve at half-maximal effect; % is scaled to controls: 0 for no effect and ±100 for the full control effect
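Cell-based growth assay: transgenic P. falciparum expressing firefly luciferase, cultured in red cells within RPMI 1640 containing 0.5% w/v Albumax, 24 mM bicarbonate and gentamycin. A drop in luciferase activity indicates inhibition.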
Pf growth 96h: P. falciparum growth inhibition at 96 hour, primary screen for plastid delayed-death inhibitors | P. falciparum luciferase reporter growth, 96 h | Potency, µM (highest dose often 28.7 µM), inactives show at the top dose activity change, negative = inhibition, most hits filed as inhibitors | actives 6.9% (n = 320,000); also: potency is read from the fitted curve at half-maximal effect; % is scaled to controls: 0 for no effect and ±100 for the full control effect
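Erythrocytes infected with luciferase-expressing P. falciparum were dispensed at 2% hematocrit and 0.05% parasitemia (final), then incubated with compounds 96 hours at 37 C in 5% CO2. Luminescence after detection reagent addition reported growth.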
Shiga toxin inh: Shiga toxin inhibition. Vero cells, Shiga toxin protein synthesis inhibition reporter. inhibition, % at 38.7 µM. actives 9.2% (n = 290,000). AID 2315; in the data active = inhibition mostly above about 28%, no sharp cut-off; inactive = mostly below about 43%; also: 0% is about no effect
CHX counter: counter-screen hit for Shiga toxin inhibitors, cycloheximide. cell reporter, cycloheximide protein synthesis inhibition counterscreen. max response, %. actives 12% (n = 300,000); in the data active = max response mostly above about 13%, no sharp cut-off; inactive = mostly below about 14%; also: read at 38.3 µM for the half of the compounds with a filed dose; 0% is about no effect
Active calls of the source: *; [ ] = dose if it differs, or a comment. Shown are actives, neighbours in structure and some others; about 21% of the full set was active somewhere. Unless noted, calls follow the shape of the dose curve; as a rule, active = well fitted inhibition curve with a large enough effect; inconclusive = small, poorly fitted or top-dose-only effect, or another doubt; inactive = no such curve, though single readings can be large or run the other way.

Cc1ccc2cc(CN(Cc3ccccc3)Cc3nnnn3C3CCCC3)c(=O)[nH]c2c1 was read as Pf growth 48h inconclusive, Pf growth 96h inconclusive, Shiga toxin inh 22 and CHX counter 3.
`CCCCn1c(SCC(=O)Nc2ccc(C)c(S(=O)(=O)N3CCOCC3)c2)nnc1C(CC)N(C)C` (stereo not drawn) gave Pf growth 48h inconclusive and Pf growth 96h -9%.
Screening COc1cc(OC)cc(C(=O)N2CCN(C(=O)c3ccc(OC)c(OC)c3)CC2)c1 returned Pf growth 48h -15%, Pf growth 96h inconclusive, Shiga toxin inh 10 and CHX counter -4.
`Cc1ccc(OCCSc2nc(N)cc(N)n2)cc1` gave Pf growth 48h 438%, Pf growth 96h inconclusive, Shiga toxin inh 130* and CHX counter 53*.
`O=C(N/N=C/c1cccc2ccccc12)c1ccccc1Cl` gave Pf growth 48h -7%[0.00184 µM], Pf growth 96h 29%, Shiga toxin inh 49 and CHX counter 13*.
Screening O=C(NNc1nc(-c2ccccc2)cs1)c1ccc(F)cc1 returned Pf growth 48h 12µM*, Pf growth 96h 9.3µM*, Shiga toxin inh 41 and CHX counter 14.
CCCn1c(N)c(N2CCCCC2)c(=O)n(CC(=O)Nc2ccccc2)c1=O was read as Pf growth 96h -2%, Shiga toxin inh -5 and CHX counter 6.
Screening Cc1cccc(N/N=C(\C(N)=O)C2=NC(C)(C)Cc3ccccc32)c1 returned Pf growth 48h 5.9µM*, Pf growth 96h 4.7µM*, Shiga toxin inh -2 and CHX counter -2.
O=C(CNC(=O)c1ccccc1F)OC(C(=O)Nc1cc(C(F)(F)F)ccc1Cl)c1ccccc1 (stereo not drawn) was read as Pf growth 96h inconclusive, Shiga toxin inh -9 and CHX counter 1.
For CCOC(=O)C1(Cc2cccc(Cl)c2)CCCN(C2CCN(C(C)=O)CC2)C1 (stereo not drawn) the results were Pf growth 48h inconclusive, Pf growth 96h 54%, Shiga toxin inh 16 and CHX counter -1.
`CC(=O)NCCCc1nc2ccccc2n1Cc1c(F)cccc1Cl` gave Pf growth 48h -14%, Pf growth 96h -20%, Shiga toxin inh -12 and CHX counter -2.
Screening COc1ccc2nc(NC(=O)CCN3C(=O)c4ccccc4C3=O)sc2c1 returned Pf growth 48h 11%, Pf growth 96h 0%, Shiga toxin inh 14 and CHX counter 11.
For O=C(Cc1ccccc1)Nc1cc(C(=O)c2ccccc2)ccc1N1CCOCC1 the results were Pf growth 96h 5.2µM*, Shiga toxin inh -9 and CHX counter -2.
Screening Cc1cc(-c2ccccc2)nc(Oc2ccc(C(C)(C)C)cc2)c1S(C)(=O)=O returned Pf growth 48h inconclusive, Pf growth 96h 13µM*, Shiga toxin inh -3 and CHX counter -1.
For CC(=O)c1ccc(NC(=O)c2sc3nc(C)c(C)c(C)c3c2N)cc1 the results were Pf growth 48h 119%, Pf growth 96h -21%, Shiga toxin inh 115* and CHX counter 54*.
COc1ccccc1NC(=S)NC(NC(=O)C(C)C)C(Cl)(Cl)Cl (stereo not drawn) was read as Pf growth 48h 7.4µM*, Pf growth 96h 12%, Shiga toxin inh -10 and CHX counter 1.
CC(C)C[C@H](NC(=O)[C@H](CCCCN)NC(=O)CNC(=O)[C@H](CC(C)C)NC(=O)[C@@H](NC(=O)[C@@H]1CSSC[C@H](N)C(=O)N[C@@H](CO)C(=O)N[C@@H](CC(N)=O)C(=O)N[C@@H](CC(C)C)C(=O)N[C@@H](CO)C(=O)N[C@@H]([C@@H](C)O)C(=O)N1)C(C)C)C(=O)N[C@@H](CO)C(=O)N[C@@H](CCC(N)=O)C(=O)N[C@@H](CCC(=O)O)C(=O)N[C@@H](CC(C)C)C(=O)N[C@@H](Cc1cnc[nH]1)C(=O)N[C@@H](CCCCN)C(=O)N[C@@H](CC(C)C)C(=O)N[C@@H](CCC(N)=O)C(=O)N[C@H](C(=O)N[C@@H](Cc1ccc(O)cc1)C(=O)N1CCC[C@H]1C(=O)N[C@@H](CCCNC(=N)N)C(=O)N[C@H](C(=O)N[C@@H](CC(N)=O)C(=O)N[C@H](C(=O)NCC(=O)N[C@@H](CO)C(=O)NCC(=O)N[C@H](C(=O)N1CCC[C@H]1C(N)=O)[C@@H](C)O)[C@@H](C)O)[C@@H](C)O)[C@@H](C)O was read as Shiga toxin inh -6 and CHX counter -8.
Screening C#CCOCCOCCOCCNc1nc(N2CCN(C(=O)CCCCCCCCCCNC(=O)[C@H]([C@@H](C)CC)n3cc(CCCCCN)nn3)CC2)nc(N2CCN(C(=O)CCCCCCCCCCNC(=O)[C@H](CCCCN)n3cc(CCCC(=O)O)nn3)CC2)n1 returned Pf growth 48h 12µM* and Pf growth 96h inconclusive.
Screening CC1CCN(S(=O)(=O)c2cn(CC(=O)Nc3ccc(C#N)cc3)cn2)CC1 returned Pf growth 48h 7%, Pf growth 96h inconclusive, Shiga toxin inh -9 and CHX counter -7.
Screening O=C(COC(=O)/C=C/c1ccccc1)NC1CCS(=O)(=O)C1 (stereo not drawn) returned Pf growth 48h 16% and Pf growth 96h 2%.
`COc1ccccc1CC(=O)O/N=C(\N)c1ccccn1` gave Pf growth 48h 109%, Pf growth 96h 65%, Shiga toxin inh 92* and CHX counter 42*.
CC[N+](CC)(CC)CCCCOc1ccc2c(c1)C(=O)c1cc(OCCCC[N+](CC)(CC)CC)ccc1-2 was read as Pf growth 48h 0.066µM*, Pf growth 96h inconclusive, Shiga toxin inh 22 and CHX counter 0.
Screening COc1ccc(N(CC(=O)NCC2CCCO2)C(=O)CCC(=O)Nc2cc(C)on2)cc1OC (stereo not drawn) returned Pf growth 48h 15%, Pf growth 96h -24%, Shiga toxin inh -13 and CHX counter -7.
O=C(N/N=C/c1ccccc1O)NC12CC3CC(CC(C3)C1)C2 was read as Pf growth 48h 1.2µM*, Pf growth 96h 2.6µM*, Shiga toxin inh 139* and CHX counter 46*.
